# Values joined by “and” are separate entries in the source; they are usually repeats but may differ in a detail not shown here. Equal values may be shown once. Records with an inconclusive call do not appear. Active and inactive are the calls of the source. Unless noted, calls come from the whole dose curve; as a rule, active = well fitted curve in the direction sought with a large enough effect; inconclusive = small, poorly fitted or top-dose-only effect, or another doubt; inactive = no such curve, though single readings can be large; an effect the other way counts as inactive or inconclusive.
# Tests used:
# [1] = qHTS Assay for Lipid Storage Modulators (AID 1519; calls by dose curve; for activity change, negative = inhibition: % is set by controls: 0 for no effect and ±100 for the full control effect); conditions: Drosophila S3 cells, BODIPY lipid droplet/cell ratio, laser cytometry, cells loaded with oleic acid
# In short: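 Cells seeded at 5,000 per well were treated with compounds over a concentration series and loaded with oleic acid (400 uM, as added). Lipid droplet fluorescence (488 nm excitation, 500-530 nm channel) was read by laser-scanning cytometry and normalized to 20 uM Triacsin C.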
# [2] = biological target: DNA repair nuclease/redox regulator APEX1 (Homo sapiens) (UniProt P27695); assay: qHTS Validation Assay for Inhibitors of the Human Apurinic/apyrimidinic Endonuclease 1 (APE1) (AID 1705;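 note: TAMRA fluorescence gain over two minutes as APE1 cuts a quenched THF abasic duplex; % is set by controls: 0 for no effect and ±100 for the full control effect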); conditions: purified APE1 endonuclease activity, fluorescence, titration; series mostly up to 57.1 µM
# DNA repair nuclease/redox regulator APEX1 (Homo sapiens), sequence (P27695 whole entry, looked up): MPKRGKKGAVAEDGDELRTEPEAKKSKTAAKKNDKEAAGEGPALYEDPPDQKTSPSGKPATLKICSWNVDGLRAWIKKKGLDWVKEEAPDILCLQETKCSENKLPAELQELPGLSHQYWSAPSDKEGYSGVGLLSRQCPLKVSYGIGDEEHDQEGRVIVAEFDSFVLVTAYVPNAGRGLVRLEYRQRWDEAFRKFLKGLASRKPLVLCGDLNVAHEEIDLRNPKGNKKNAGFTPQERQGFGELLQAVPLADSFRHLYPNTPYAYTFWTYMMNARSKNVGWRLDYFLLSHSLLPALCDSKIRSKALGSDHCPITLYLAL
# In short: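 Endonuclease activity of human APE1 is followed as dequenching when the enzyme incises a tetrahydrofuran abasic site in a short duplex labelled 5'-TAMRA/3'-BHQ-2 (50 nM final), after 15 min enzyme–compound preincubation at room temperature.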
# [3] = Counterscreen for APE1 Inhibitors: Fluorescent Dye Displacement Validation Assay (AID 1707); conditions: fluorescent dye displacement from DNA; series mostly up to 57.1 µM;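 note: plate controls were ThO with dsDNA and no compound for no effect and ThO without dsDNA for full effect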
# In short: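 Endpoint fluorescence read at 480 nm excitation / 540 nm emission; DNA-binding compounds lower signal by displacing 250 nM Thiazole Orange from 50 nM dsDNA containing a tetrahydrofuran abasic site, Tris-HCl pH7.5 buffer with NaCl and MgCl2.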
# [4] = biological target: Endonuclease 4 (Escherichia coli (strain K12)) (UniProt P0A6C1); assay: Counterscreen for APE1 Inhibitors: qHTS Validation Assay for Inhibitors of Endonuclease IV (AID 1708); note: % is set by controls: 0 for no effect and ±100 for the full control effect; conditions: E. coli endonuclease IV, DNA cleavage fluorescence; series mostly up to 57.1 µM
# In short: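 Incision of a double-stranded 50 nM TAMRA/BHQ-2 abasic substrate was followed kinetically (525/598 nm, reads every 60 s) after 15 min enzyme–compound preincubation with 2 nM EndoIV in pH 7.5 Tris buffer with MgCl2, DTT and Tween-20; concentration-response format.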
# [5] = qHTS for differential inhibitors of proliferation of Plasmodium falciparum line 7G8 (AID 1815); conditions: Plasmodium falciparum 7G8 proliferation inhibition; series mostly up to 28.7 µM;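 note: potency is the fitted concentration of half-maximal effect; parasite growth measured after three days of incubation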
# [6] = qHTS for differential inhibitors of proliferation of Plasmodium falciparum line GB4 (AID 1816); conditions: Potency: Plasmodium falciparum GB4 proliferation inhibition; series mostly up to 28.7 µM;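 note: potency is the fitted concentration of half-maximal effect; parasite growth measured after 72 h incubation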
# [7] = qHTS for differential inhibitors of proliferation of Plasmodium falciparum line 3D7 (AID 1876); note: potency is the fitted concentration of half-maximal effect; conditions: P. falciparum 3D7 proliferation inhibition; series mostly up to 28.7 µM
# [8] = qHTS for differential inhibitors of proliferation of Plasmodium falciparum line D10 (AID 1877); conditions: series mostly up to 28.7 µM;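 note: potency is the fitted concentration of half-maximal effect; parasites grown with compound for 72 h before DNA staining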
# [9] = qHTS for differential inhibitors of proliferation of Plasmodium falciparum line W2 (AID 1883); conditions: Potency: Plasmodium falciparum W2 proliferation inhibition; series mostly up to 28.7 µM;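 note: potency is the fitted concentration of half-maximal effect; parasites grown with compound for 72 h before lysis and staining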
# [10] = qHTS for differential inhibitors of proliferation of Plasmodium falciparum line HB3 (AID 1886); conditions: Potency: Plasmodium falciparum HB3 proliferation inhibition; series mostly up to 28.7 µM;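 note: potency is the fitted concentration of half-maximal effect; parasites grown with compound for 72 h before SYBR Green readout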
# [11] = biological target: Ferritin light chain (Equus caballus) (UniProt P02791); assay: qHTS Validation Assay for Identification of Novel General Anesthetics (AID 2323); conditions: horse apoferritin, anesthetic-site fluorescent probe displacement; series mostly up to 76.9 µM; note: % is set by controls: 0 for no effect and ±100 for the full control effect
# Ferritin light chain (Equus caballus), sequence (P02791 2-175 limits assumed): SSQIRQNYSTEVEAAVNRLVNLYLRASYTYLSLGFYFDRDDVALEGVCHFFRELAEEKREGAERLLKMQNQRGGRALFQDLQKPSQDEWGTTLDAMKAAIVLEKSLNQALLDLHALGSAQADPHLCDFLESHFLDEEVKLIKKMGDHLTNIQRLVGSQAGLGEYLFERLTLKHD
# In short: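 Apoferritin from horse spleen (10 uM) was mixed with 1-aminoanthracene at 50% saturation in PBS, then compounds were added. After 10 min at room temperature, fluorescence was read (ex 380 nm, em 535 nm) and normalized to free-probe and complex controls.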
# [12] = biological target: ATP-dependent DNA helicase Q1 (Homo sapiens) (UniProt P46063); assay: qHTS Validation Assay for Inhibitors of RecQ-Like Dna Helicase 1 (RECQ1) (AID 2353); conditions: recombinant RECQ1 helicase DNA unwinding assay; series mostly up to 25.6 µM;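 note: plate controls were DMSO vehicle for no effect and enzyme-free control for full effect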
# ATP-dependent DNA helicase Q1 (Homo sapiens), sequence (P46063 whole entry, looked up): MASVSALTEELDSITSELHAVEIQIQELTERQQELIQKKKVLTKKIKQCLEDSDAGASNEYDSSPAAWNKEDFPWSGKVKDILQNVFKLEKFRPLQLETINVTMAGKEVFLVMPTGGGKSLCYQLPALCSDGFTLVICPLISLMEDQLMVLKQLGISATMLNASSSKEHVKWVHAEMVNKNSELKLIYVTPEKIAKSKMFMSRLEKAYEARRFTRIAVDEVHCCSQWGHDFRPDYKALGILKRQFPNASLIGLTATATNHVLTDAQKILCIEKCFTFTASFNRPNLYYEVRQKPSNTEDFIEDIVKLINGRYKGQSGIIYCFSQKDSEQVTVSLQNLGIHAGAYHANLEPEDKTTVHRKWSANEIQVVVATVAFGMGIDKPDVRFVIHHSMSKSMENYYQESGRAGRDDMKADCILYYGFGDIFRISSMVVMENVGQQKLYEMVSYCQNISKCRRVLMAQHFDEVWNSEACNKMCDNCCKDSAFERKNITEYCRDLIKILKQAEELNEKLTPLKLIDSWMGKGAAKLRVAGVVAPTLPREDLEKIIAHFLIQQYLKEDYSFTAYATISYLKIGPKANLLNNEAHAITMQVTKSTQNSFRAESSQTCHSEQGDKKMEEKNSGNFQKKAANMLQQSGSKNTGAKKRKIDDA
# In short: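 RECQ1T1 50 nM; forked duplex (20 bp + 30-nt ss tails) 200 nM, ATP 2 mM final; pH 8.0, 2 mM MgCl2, 2.5 ug/ml poly(dI-dC); 15 min compound preincubation; discontinuous kinetic read over 2 h at RT.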
# [13] = biological target: RecQ-like DNA helicase BLM (Homo sapiens) (UniProt P54132); assay: qHTS Validation Assay for Inhibitors of Bloom's syndrome helicase (BLM) (AID 2364); conditions: BLM helicase DNA unwinding, fluorescence, in vitro; series mostly up to 57.1 µM;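 note: plate controls were DMSO vehicle for no effect and enzyme-free control for full effect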
# RecQ-like DNA helicase BLM (Homo sapiens), sequence (P54132 whole entry, looked up): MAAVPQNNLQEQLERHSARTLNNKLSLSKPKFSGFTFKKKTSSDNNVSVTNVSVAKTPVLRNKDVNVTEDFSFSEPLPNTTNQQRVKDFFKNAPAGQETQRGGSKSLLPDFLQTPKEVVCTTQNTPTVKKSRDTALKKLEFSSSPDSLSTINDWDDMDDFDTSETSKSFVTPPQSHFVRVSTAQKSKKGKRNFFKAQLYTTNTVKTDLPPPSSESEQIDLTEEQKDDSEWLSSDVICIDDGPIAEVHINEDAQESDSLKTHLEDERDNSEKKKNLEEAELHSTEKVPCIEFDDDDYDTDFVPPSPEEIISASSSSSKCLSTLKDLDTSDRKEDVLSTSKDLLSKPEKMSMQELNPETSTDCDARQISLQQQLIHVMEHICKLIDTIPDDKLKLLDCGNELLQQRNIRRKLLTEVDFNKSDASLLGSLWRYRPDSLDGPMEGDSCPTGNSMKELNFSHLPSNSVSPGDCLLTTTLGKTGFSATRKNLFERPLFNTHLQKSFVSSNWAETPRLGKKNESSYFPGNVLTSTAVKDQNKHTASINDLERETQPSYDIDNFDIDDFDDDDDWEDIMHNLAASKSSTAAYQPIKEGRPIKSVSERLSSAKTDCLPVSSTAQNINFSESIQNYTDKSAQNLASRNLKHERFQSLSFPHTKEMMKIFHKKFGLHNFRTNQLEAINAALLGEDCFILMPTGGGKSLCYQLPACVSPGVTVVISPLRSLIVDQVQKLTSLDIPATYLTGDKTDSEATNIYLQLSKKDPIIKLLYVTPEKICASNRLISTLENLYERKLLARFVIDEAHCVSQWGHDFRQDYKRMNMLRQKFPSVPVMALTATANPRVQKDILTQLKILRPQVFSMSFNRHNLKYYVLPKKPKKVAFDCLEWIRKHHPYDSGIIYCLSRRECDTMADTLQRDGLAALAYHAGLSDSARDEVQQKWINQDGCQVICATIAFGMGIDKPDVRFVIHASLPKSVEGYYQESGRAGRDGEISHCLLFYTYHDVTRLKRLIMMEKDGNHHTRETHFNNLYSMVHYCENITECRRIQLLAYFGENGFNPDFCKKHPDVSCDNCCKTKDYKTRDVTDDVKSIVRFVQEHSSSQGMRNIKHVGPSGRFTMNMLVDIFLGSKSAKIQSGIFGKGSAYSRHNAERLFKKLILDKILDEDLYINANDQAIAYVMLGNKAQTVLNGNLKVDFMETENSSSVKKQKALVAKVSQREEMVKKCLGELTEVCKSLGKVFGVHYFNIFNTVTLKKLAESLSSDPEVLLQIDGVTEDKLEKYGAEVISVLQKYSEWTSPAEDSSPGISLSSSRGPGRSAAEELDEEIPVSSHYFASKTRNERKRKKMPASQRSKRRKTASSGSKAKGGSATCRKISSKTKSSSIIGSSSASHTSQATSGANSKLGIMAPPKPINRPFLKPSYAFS
# In short: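 Forked 20-bp duplex substrate (200 nM, TAMRA/BHQ-2) plus 2 mM ATP added after 15 min compound preincubation with 50 nM enzyme, pH 8.0, poly(dI-dC) 2.5 ug/ml. Strand separation followed by fluorescence (525/598 nm) over 2 h, normalized to enzyme-free and DMSO controls.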
# [14] = Cytometric Cell-Based qHTS for Inhibitors of the mTORC1 Signaling Pathway in MEF (Tsc2-/-, p53-/-) Cells (AID 2660); conditions: mTORC1 pathway cytometry; series mostly up to 38.3 µM;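 note: Tsc2 and p53 null MEFs carrying empty vector with compound for 24 h; percent of cells above a phospho-rpS6 to PI ratio cutoff in each well; plate controls were DMSO for no effect and rapamycin for full effect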
# In short: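 Cells are plated, treated with compound for 24 hrs at 37 degree Celsius, then fixed, blocked and immunostained for phospho-rpS6 Ser235/236. Propidium iodide counterstain follows. Per-well % positive cells is derived from the PI-normalized phospho-S6 signal.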
# [15] = High Content Imaging Cell-Based qHTS for Inhibitors of the mTORC1 Signaling Pathway in MEF (Tsc2-/-, p53-/-) Cells (AID 2666); conditions: series mostly up to 38.3 µM;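 note: percent of cells scored positive for phospho-rpS6 Ser235/236 immunostaining by imaging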
# In short: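 Tsc2-/-, p53-/- MEFs (empty-vector stable) grown in DMEM + 10% FBS were exposed to compounds for 24 hrs at 37 degree Celsius, fixed, and stained with Alexa-488 anti-phospho-rpS6 Ser235/236 plus Hoechst. Imaging gave the percentage of positive cells per well.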
# [16] = High Content Imaging Cell-Based qHTS for Inhibitors of the mTORC1 Signaling Pathway in MEF Cells (AID 2667); conditions: series mostly up to 38.3 µM;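 note: Tsc2-/- p53-/- MEFs stably re-expressing wild-type Tsc2 exposed 24 h; plate controls were DMSO wells for no effect and rapamycin control wells for full effect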
# In short: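 Tsc2-/-, p53-/- MEFs stably re-expressing WT Tsc2, grown in DMEM + 10% FBS, were treated with compounds for 24 hrs at 37 degree Celsius, fixed, and stained with Alexa-488 phospho-rpS6 Ser235/236 antibody plus Hoechst; results given as % positive cells.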
# [17] = measured here: cell count channel max response
# [18] = measured here: lipid channel max response
structure (smiles),measurement,setting,value
S=c1nc[nH]c2nc[nH]c12,"activity change, negative = inhibition",[1]; at 57.5 µM (top of the series),2.17% (inactive)
same,max response,[1]; [17],9.84%
same,max response,[1]; [18],14.8%
CN(C)CCc1c[nH]c2ccc(Cn3cncn3)cc12,"activity change, negative = inhibition",[1]; at 57.5 µM (top of the series),3.43% (inactive)
same,max response,[1]; [17],14.1%
same,max response,[1]; [18],22%
CC1Cc2ccccc2N1NC(=O)c1ccc(Cl)c(S(N)(=O)=O)c1 (stereo not given),"activity change, negative = inhibition",[1]; at 57.5 µM (top of the series),7.15% (inactive)
same,max response,[1]; [17],9.62%
same,max response,[1]; [18],23.5%
CN1CCC(=C2c3ccccc3CCc3sccc32)CC1,"activity change, negative = inhibition",[1]; at 25.7 µM (top of the series),-0.622% (inactive)
same,"activity change, negative = inhibition",[1]; at 57.5 µM (top of the series),3.6% (inactive)
same,max response,[1]; [17],-11.4% and -0.631%
same,max response,[1]; [18],-11.1% and 14.8%
NC(=NCc1ccccc1)NC(=O)c1nc(Cl)c(N)nc1N,"activity change, negative = inhibition",[1]; at 25.7 µM (top of the series),0.817% (inactive)
same,"activity change, negative = inhibition",[1]; at 57.5 µM (top of the series),2.33% (inactive)
same,max response,[1]; [17],-4.7% and 21.8%
same,max response,[1]; [18],-4.9% and 26.9%
same,Potency,[2],inactive
same,Potency,[3],inactive
same,outcome,[4],inactive
same,Potency,[5],2000 nM (active)
same,Potency,[6],3160 nM (active)
same,Potency,[7],562 nM (active)
same,Potency,[8],891 nM (active)
same,Potency,[9],5010 nM (active)
same,Potency,[10],1000 nM (active)
same,Potency,[11],inactive
same,Potency,[12],inactive
same,Potency,[13],inactive
same,Potency,[14],inactive
same,Potency,[15],inactive
same,Potency,[16],inactive
CN1C(C(=O)Nc2ccccn2)=C(O)c2sccc2S1(=O)=O,"activity change, negative = inhibition",[1]; at 25.7 µM (top of the series),-0.44% (inactive)
same,max response,[1]; [17],-5.92%
same,max response,[1]; [18],-4.62%

# Source: PubChem BioAssay (NCATS)
